# In all, about 33,000 sequences were measured (“E-score (-0.5 to 0.5)”: median about -0.035, highest 2% from about 0.34 on). For the sample, the highest values were picked, then their nearest neighbours and some sequences at random.
# Target: T1, Mot3 (UniProt P54785)
# T1 sequence: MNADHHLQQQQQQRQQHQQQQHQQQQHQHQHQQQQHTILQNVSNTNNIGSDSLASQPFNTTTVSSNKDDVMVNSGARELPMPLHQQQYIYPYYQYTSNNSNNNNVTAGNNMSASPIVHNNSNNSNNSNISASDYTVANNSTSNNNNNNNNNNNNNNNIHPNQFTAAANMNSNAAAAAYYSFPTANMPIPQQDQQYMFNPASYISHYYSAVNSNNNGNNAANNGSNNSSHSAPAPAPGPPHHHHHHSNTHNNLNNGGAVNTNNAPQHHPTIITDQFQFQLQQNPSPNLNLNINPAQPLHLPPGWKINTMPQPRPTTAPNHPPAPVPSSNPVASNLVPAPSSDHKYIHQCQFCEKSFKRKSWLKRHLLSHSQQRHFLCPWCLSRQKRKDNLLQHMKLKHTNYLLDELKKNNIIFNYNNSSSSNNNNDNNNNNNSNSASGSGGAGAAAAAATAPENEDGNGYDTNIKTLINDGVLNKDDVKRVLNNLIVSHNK
# Experiment: PBM E-score (8-mer binding enrichment) (E-score (-0.5 to 0.5)); higher = stronger / more preferred TF binding
# Conditions: protein concentration: 200 nM; construct: GST-full length
# Procedure, shortened: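 PURExpress in vitro transcription/translation supplied GST-tagged yeast transcription factors, either full-length or DNA-binding domain. Applied at about 100-200 nM to universal all-10-mer Agilent arrays double-stranded by primer extension, the bound protein was detected with fluorescent anti-GST. E-scores, modified Wilcoxon-Mann-Whitney statistics, were given by the Universal PBM Analysis Suite to ungapped eight-base words pooled with their reverse complements after masliner normalisation.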
row,Sequence,PBM E-score
1,ATACACAG,0.332
2,GAAGGGAA,-0.213
3,GAAGGATA,-0.0542
4,CCAACACG,0.299
5,AACATGCA,0.324
6,AACTTAAA,0.212
7,CAACACGG,0.302
8,AAGGTCTG,-0.0775
9,AGTACCTC,-0.107
10,GGCATGGA,-0.0411
11,ATTCCAGC,-0.168
12,AAACCCCT,0.0363
13,ATATACGA,0.14
14,AACTACCG,-0.0555
15,GGGGTAGA,-0.0141
16,TTGCCCAA,0.111
17,AAGCAGAA,0.108
18,AGGGCACA,0.3
19,TCAGGAAA,0.394
20,CGTGCTTC,0.0855
21,AGTGCCGA,-0.324
22,CCCTGAAA,-0.0551
23,AGGCAACG,0.485
24,GGGCACCC,-0.0287
25,CTACCTGA,0.0134
26,TAAGGAAA,0.424

row,Sequence,PBM E-score
1,CGGGAACA,0.147
2,AAGGTACT,0.364
3,CCTGTGTC,0.194
4,CCCGACGC,-0.262
5,CACTCTAG,-0.145
6,ACATGCGG,0.175
7,ATGTGTAC,0.285
8,AAGCAATC,-0.0271
9,AGGAAACT,0.421
10,CGTAGCCA,-0.208
11,TCCAGGAA,0.316
12,ATTGCCCA,0.0652
13,AGTGTTAA,0.264
14,ATATTAAA,0.184
15,GATTAACA,0.338
16,ACTACGTG,0.0857
17,CAGAGCCG,-0.157
18,ACAACGAT,0.155
19,GAGGCAAA,0.328
20,GGGAGGTA,0.0239
21,AAATTACG,0.249
22,CACAGGAA,0.385
23,GTTACCTA,0.369
24,CAACTACC,-0.02
25,ACGTAATC,0.29
26,CAAGGAAG,-0.00272

row,Sequence,PBM E-score
1,CCTGACCG,-0.159
2,GGCCTCAA,0.00845
3,AGGGACCA,-0.201
4,AGAGCCTA,0.177
5,AAGGAACA,0.453
6,CAACAGGC,0.377
7,CTCGTGTA,0.353
8,ATCAGGTA,0.256
9,CTGAATGA,0.00529
10,ATAGCGCC,0.228
11,CCAGGCCC,-0.101
12,GCTGTGAC,-0.128
13,TGCTTCAA,0.0489
14,ATCTACAG,0.0501
15,CACAGGCA,0.482
16,ACTGAGAG,-0.0806
17,GACTAATC,-0.182
18,ACAGGCCA,0.296
19,AGAAGAAG,-0.0319
20,CCTATGTA,0.348
21,AAAGGTAG,-0.135
22,GTTGCCTA,0.488
23,AAGTACAT,0.265
24,CGGAACGA,0.0162
25,TCGGTCCA,-0.0654
26,CTCCTTGA,-0.122

row,Sequence,PBM E-score
1,GTTCACGA,-0.101
2,AATAGGCT,0.161
3,CAGGAACA,0.449
4,GCTGTGAA,0.0424
5,ACTTGATA,0.0522
6,ATGTAAGA,0.309
7,GATAGGCA,0.473
8,GCGTAAAA,0.314
9,CGAAGGCG,0.193
10,CAGTGTAG,0.154
11,AGGCAACA,0.482
12,AACTAAGA,0.0799
13,ATGTGTTA,0.316
14,CAAAGGAA,0.415
15,GGTACCTA,0.424
16,TTAACGAA,0.128
17,CATAGGAA,0.231
18,ACAGCCAT,0.172
19,AGCCAAGG,-0.106
20,CGCACGCA,-0.03
21,ACCGACCC,-0.256
22,ACAACATC,0.195
23,CATTTACA,0.363
24,CCGTGTAC,0.34
25,CATCTACA,0.262
26,ATGTAGGC,0.361

row,Sequence,PBM E-score
1,ATTGTGTG,0.0589
2,GGGTACGA,-0.148
3,TGGAGGAA,0.0436
4,TAAGGCTA,0.129
5,CGGAAATA,-0.206
6,GCGGTTCC,0.0435
7,AATCAAGC,-0.177
8,GGCACCTA,0.357
9,ATCGCCAG,-0.289
10,CTAGCAGC,-0.257
11,GAAACTCA,-0.0953
12,AGGCACTG,0.483
13,AAGGCATG,0.303
14,CATCGAAG,-0.163
15,GTACACGA,0.327
16,GCCTTTAA,0.322
17,CTTAGGCA,0.444
18,GGATGTAA,0.295
19,GCAGGCGC,0.361
20,ATGGAACG,0.0262
21,CGGAACAG,-0.216
22,AAAAGGAC,0.171
23,ACACGCTC,0.305
24,GCCGTGCA,-0.0598
25,AGCAAGGA,-0.0799
26,ATACACGG,0.375

row,Sequence,PBM E-score
1,CCCACAGA,-0.053
2,ATGTGCTG,0.147
3,AGCAGGAA,0.395
4,AGAGTGAT,0.105
5,GTATCCAA,-0.0981
6,GGTACCCA,0.00798
7,AGGATACT,-0.12
8,AGGCATAG,0.274
9,ATGAACGC,0.145
10,CGGAAAAC,0.0409
11,CGGCAATA,0.0917
12,ATGCAATG,-0.0896
13,CTTAGCCC,-0.079
14,AGGTACTC,0.333
15,ATGAACTG,0.0964
16,ATGCTCAG,0.15
17,GCATTACA,0.35
18,CGCGTAAC,0.225
19,GCATGTTA,0.385
20,ACAGGAGG,-0.0434
21,GCGTTACC,0.0266
22,GCTAAATA,0.0782
23,TGCCTGAA,0.48
24,CGTCGTAA,0.0759
25,ATGTTTAA,0.285
26,CGATGGCC,-0.268

row,Sequence,PBM E-score
1,ACATGTGA,0.225
2,CAAGGTAC,0.376
3,AGGTTGAT,-0.099
4,AAGAACCT,0.191
5,GTGTAGAA,0.364
6,ACGTAAAC,0.251
7,AATAACAC,0.31
8,GGGTAGTA,-0.109
9,CTTGTAAA,0.378
10,GGAGGCAC,0.474
11,ATTTTCAA,0.12
12,ACTTTGCT,-0.0166
13,TTGTTAAA,0.256
14,AATCTACT,-0.0291
15,ATTAGGCA,0.472
16,CTAAGGAG,-0.254
17,CACAGAAG,-0.00641
18,AGCACCTA,0.199
19,ACACATGG,0.144
20,AGTGCCAC,-0.35
